# Test results published in ChEMBL document CHEMBL4513216, “Probing the Open Global Health Chemical Diversity Library for Multistage-Active Starting Points for Next-Generation Antimalarials” (ACS Infect Dis, 2020).
# Among all 69,000 compounds or so, about 8,600 (12%) showed an effect of 50% or more. Shown is part of a subset that was picked to be rich in strong results.
# Test system: Plasmodium berghei
# Experiment: Screen against P. berghei liver stage (PbLuc), transformed with Luciferase, at 10uM
# Type: functional, HepG2
# Details: tested at 10 uM
row,Compound,INHIBITION [%]
1,CS(=O)(=O)N1CCCCC12CCN(C(=O)c1ccccc1)C2 (stereo not given),61.8
2,CC(C)c1nc(CNC(=O)c2ccc(C(C)N3CCCCC3)o2)cs1 (stereo not given),42.2
3,CC1(C(=O)NCc2ccsc2)CCOCC1,44.9
4,CC(O)CN1CCN(Cc2csc(-c3ncccn3)n2)CC1 (stereo not given),60.8
5,CCc1nsc(N2CCN(CC(=O)NCc3cccnc3)CC2)n1,78.1
6,N#CC1CCN(C(=O)NCCc2ccc(Cl)s2)CC1,-7.31
7,CC(=O)N1CCCCC1c1nc(C)cc(-c2ccccc2C(=O)O)n1 (stereo not given),15.9
8,Cn1nc(C2CCCC2)c(-c2ccc3c(c2)OCO3)c1N,48
9,Cc1nn(C)cc1-c1cncn1CCN(C)C1CCCC1,-25.3
10,CCCn1ncc(-c2ccnc(NC3CCCc4ccccc43)n2)c1C (stereo not given),77.2
11,O=C(c1cscn1)N1C[C@@H](Oc2cccnc2)[C@H]2OCCC[C@H]21,2.58
12,CN1C(=O)C(c2cccnc2)CC12CCN(CCO)CC2 (stereo not given),-7.24
13,CCN1CCOC(CNCc2c(Cl)nc3ccccn23)C1 (stereo not given),-13.6
14,Cc1csc(CNC(=O)N(C)Cc2ccncc2)n1,-53.6835
15,CCn1cc(C(=O)N2CCCC3(CCC(=O)N(CCC(C)C)C3)C2)cn1 (stereo not given),-47.8
16,CCOC(=O)CC(NC(=O)c1cn(Cc2ccccc2F)nn1)C(C)C (stereo not given),72.6
17,Cc1csc(N2CCCN(C(=O)c3cccs3)CC2)n1,29.2
18,CCN1C[C@H]2C3(CCN(C(C)=O)CC3)CC[C@@]2(C(=O)N(C)C)C1,36.7
19,O=C(CCc1cccs1)Nc1ccnn1C1CCS(=O)(=O)C1 (stereo not given),22.6
20,Cn1cc(CN2CCC(F)(F)C3(CCN(c4cccnc4)C3)C2)cn1 (stereo not given),15.4
21,O=C(C1CCCN(CCc2ccc3c(c2)CCO3)C1)N1CCCC1 (stereo not given),6.11
22,CCOCc1ccc(CNC(=O)N2CCC(C(N)=O)C2)cc1 (stereo not given),25.6
23,CN(CCc1ccccn1)C(=O)c1cccs1,50.8
24,COc1cc(N2C[C@@H]3COC[C@]3(COc3ccc(C#N)cn3)C2)ncn1,71.1
25,O=c1cc(CSc2nnc[nH]2)nc2sc3c(n12)CCCC3,16.5
26,CC(C)N(CC(=O)Nc1ccc(Br)cc1Cl)Cc1cccnc1,73.2
27,CN(C)CC(=O)N1Cc2nnn(C)c2C(COCc2ccccn2)C1 (stereo not given),-27.9
28,c1ccc2c(c1)CC(n1ccnc1-c1cc3n(n1)CCNC3)CO2 (stereo not given),43.9

row,Compound,INHIBITION [%]
1,Cc1ccc(C(=O)NCc2ccnc(N(C)C)c2)c(C)c1,-29.1
2,COc1ccc(-n2cccn2)cc1S(=O)(=O)N1C[C@H](C2CC2)[C@@H](N)C1,12.8
3,CC(NC(=O)c1ccc(F)cc1F)c1cnn(C)c1 (stereo not given),33.3
4,CNC(=O)NCC(=O)N(C)C(c1ccc(Cl)cc1)c1cccnc1 (stereo not given),35.1
5,Cc1nc(N2CCCC2)ncc1C(=O)Nc1ccc(Br)cc1,-10.2
6,Cn1cc(C2CCCN2C(=O)CCc2cnn(-c3ccccc3)c2)cn1 (stereo not given),5.03
7,CCS(=O)(=O)N1CC(c2nc(-c3cccs3)no2)C1,9.41
8,C[C@@H]1CN(CCOc2ccc(F)cc2)CC[C@@]1(O)C1CCOCC1,28.8
9,Cc1nc(NC(=O)C(C)n2ncc(Br)c2C)sc1C (stereo not given),21.5
10,CCc1nnc(CN2CCN(C(C)=O)CC2)o1,9.65
11,Cc1cnn(CCNCC(O)c2cccc(Br)c2)c1 (stereo not given),16.8
12,Cc1nn(-c2ccc(C(=O)O)cc2)c2c1C(C(F)(F)F)SCC(=O)N2 (stereo not given),-14.3
13,CCCc1nc(CNCC2CCCN2c2cccnn2)cs1 (stereo not given),48.2
14,Cn1nccc1CCC(=O)N1CCOC(c2cnccn2)C1 (stereo not given),2.71
15,COC(=O)c1cc(C2CC2)nc2c(C#N)cnn12,25.9
16,CNCCc1nc2cc(Cl)ccc2[nH]1,31.9
17,CN(C)CCO[C@H]1CN(C(=O)c2ccc[nH]2)[C@@H]2COC[C@H]12,7.65
18,CO[C@H]1CN(C(=O)c2cccc(C)n2)CC[C@@]12CCCO2,21.7
19,Cc1nnc(NC(=O)CN2CCc3nn(C(C)C)c(=O)cc3C2)s1,-18
20,c1ccc(OCCNC2CCN(c3ncccn3)CC2)cc1,-32.6
21,Cn1cc(C[C@H]2[C@H](N3CCOCC3)CCN2C(=O)c2ccco2)cn1,17.1
22,CCn1ccnc1CN1CCN(CCOc2cccc(C#N)c2)CC1,23.2
23,CN(C)Cc1cnc2n1CCN(C(=O)NC1CCCC1)CC2,43.8
24,CC(NC(=O)N(C)Cc1cccc(OC(F)F)c1)c1nncn1C (stereo not given),68.2
25,Cc1ccc(N2CC[C@@H]3[C@@H]2CCN3C(=O)Cc2ccccc2)nn1,69.3
26,O=C(Cc1csc(-c2nnc[nH]2)n1)N1CCCC1Cn1cccn1 (stereo not given),39.5
27,c1ccc(OCc2nnn3c2CN(c2ncccn2)CCC3)nc1,57.1
